Sampled rows, rich in hits. Any-hit rate of the full collection: about 19%.
DT40 TDP1 no CPT: qHTS for Inhibitors of human tyrosyl-DNA phosphodiesterase 1 (TDP1): qHTS in cells in absence of CPT. DT40 Tdp1-/- hTDP1 cells, no CPT, ATP luminescence, 48 h. Potency, µM (series often up to 46.2 µM), inactives show at the highest dose activity change, negative = growth inhibition, actives largely listed as inhibitors. hit rate 15% among 420,000. AID 686978, 2013; further: potency means the concentration at half of the fitted maximal effect; nearly all actives have a fitted effect of over 55% in size
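Luminescent ATP content (CellTiter-Glo) served as the growth readout. Knockout chicken DT40 cells expressing human TDP1 were exposed to compounds without camptothecin for a minimum 48 hr at 37 °C.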
HT1080 IDH1KD tx: toxicity to HT-1080 IDH1 knockdown cells (counter line); Potency, µM (series often up to 46.1 µM), inactives show top-dose activity, negative = toxicity, actives largely listed as cytotoxic; HT-1080 IDH1 knockdown viability, ATP luminescence, 48 h; hit rate 2% among 360,000;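 further: potency means the concentration at half of the fitted maximal effect; 0% = DMSO wells and -100% = cell-free medium wells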
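After a 2 h attachment period, IDH1KD HT-1080 cells took pin-transferred compound for 48 h at 37 °C; ATP-based luminescence after 10 min room-temperature reagent incubation reported viability.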
IL1B secr inh: blocks inflammasome-driven IL-1 beta release. THP-1 LPS/ATP IL-1B secretion, AlphaLISA, 16 h; hits give low values. activity change, % at 57.5 µM. hit rate 4.7% among 360,000. AID 743279; in the data active means activity change below about -50%; inconclusive means mostly about -30% to -49%
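Secreted IL-1B measured by AlphaLISA bead assay after 16 h compound exposure of THP-1 cells; compounds (final up to 57.5 uM) added 1 h before LPS (250 ng/mL) and ATP (1.25 mM) stimulation; lower signal means less secretion.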
TDP1 cell CPT: DT40-hTDP1 cell growth loss with CPT; chicken DT40 Tdp1-/-;hTDP1 cells + 20 nM CPT, ATP luminescence, 48 h; Potency, µM (highest dose often 46.2 µM), inactives show at the highest dose activity change, negative = growth inhibition, hits mostly inhibitors; hit rate 12% among 420,000; further: potency means the concentration at half of the fitted maximal effect; nearly all actives have a fitted effect of over 55% in size
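Chicken DT40 Tdp1-/- cells complemented with human TDP1, 400 cells/well, exposed to compounds plus 20 nM camptothecin for at least 48 h at 37 C; viability read as ATP content by CellTiter-Glo luminescence.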
HT1080NT lethal: kills 2HG-producing HT-1080-NT fibrosarcoma cells; HT-1080-NT fibrosarcoma viability, CellTiter-Glo ATP luminescence, 48 h; Potency, µM (highest dose often 46.1 µM), for the others: at the highest dose activity, negative = less viability, hits mostly cytotoxic; hit rate 1.6% among 360,000; AID 686970;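 further: NT is the 2HG producing partner of a matched IDH1 knockdown line; potency means the concentration at half of the fitted maximal effect; 0% = DMSO-treated cells and -100% = media-only wells without cells; nearly all actives have a fitted effect of over 55% in size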
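HT-1080-NT fibrosarcoma cells (2HG-overproducing), 750 cells/well in RPMI with 5% FBS, dosed after 2 h and incubated 48 h at 37C. CellTiter-Glo luminescence normalized to DMSO and no-cell wells; concentration-response curves fitted and classed.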
Active calls of the source: *; ? = inconclusive; nt = not tested or not shown; ! = not active in a repeat; [ ] = another dose, or the depositor's remark. Unless noted, the call rests on the fitted dose curve; in most records, active means well fitted curve in the direction sought with a large enough effect; inconclusive means small, poorly fitted or top-dose-only effect, or another doubt; inactive means no such curve, though single readings can be large; an effect the other way counts as inactive or inconclusive. Unless noted, on the % scale 0 is the no-effect control and ±100 the full control effect.

SMILES	DT40 TDP1 no CPT	HT1080 IDH1KD tx	IL1B secr inh	TDP1 cell CPT	HT1080NT lethal
CC(C)CCNC(=O)CN(Cc1ccc2c(c1)OCO2)C(=O)Cn1nnc(-c2cccs2)n1	-22.7%	-14.7%	-24.0	-19.2%	-18.5%
Cc1cccc(C(c2c(C)nn(-c3ccccc3)c2N)c2c(C)nn(-c3ccccc3)c2N)c1	-23.7%	1.3%	-6.8	-28.3%	-12.8%
CC(=O)O[C@H]1CC[C@@]2(C)[C@@H](CC[C@H]3[C@@H]4CC[C@H](C(C)O)[C@@]4(C)CC(=O)[C@@H]32)C1 (stereo partly specified)	?	17.8%	-11.8	-29.8%	12.9%
Cc1ccc(S(=O)(=O)N2CCC(=O)N(C(COCc3ccccc3)Cc3ccccc3)CC2)cc1 (stereo unspecified)	11.6µM*	-0.2%	-26.4	?	-3.8%
O=C(CCc1ccccc1)NNC(=O)Nc1ccc(Cl)cc1	-11.8%	-6.4%	-1.3	-6.6%	18.5%
CC(C)c1ccccc1-n1c(SCC(=O)N2CCN(c3ccccc3)CC2)nnc1-c1cccnc1	23.1µM*	?	?	16.4µM*	?
Oc1ccc(C[C@H]2CNC(=S)N2C[C@H]2CCCN2C[C@H](Cc2ccccc2)N2C[C@H](Cc3ccc(O)cc3)N(CCc3ccccc3)C2=S)cc1	4.11µM*	18.4µM*	?	7.31µM*	14.6µM*
C=C(C)CNC(=S)N/N=C/c1c(F)cccc1F	16.4µM*	-13.3%	-14.9	?	-15.6%
Cc1c(C(=O)N(Cc2ccccc2)C2CCS(=O)(=O)C2)oc2ccccc12 (stereo unspecified)	20.6µM*	-9.7%	-26.6	?	-0.2%
Clc1nc(-c2ccccn2)nc2scc(-c3ccccc3)c12	?	?	-60.0*	?	?
Oc1ccccc1-c1cc(-c2cccc(F)c2)n[nH]1	-12.6%	-1.9%	52.3	-19.3%	-1.4%
COc1ccc(C(CNc2ncnc3sc(C)c(C)c23)N(C)C)cc1 (stereo unspecified)	23.1µM*	0.5%	-6.0	?	-2.2%
O=C(Cc1ccccc1)NCc1ccncc1	17.2%	5.7%	7.9	-5.2%	7.0%
O=[N+]([O-])c1ccc(N2CCCC2)c([N+](=O)[O-])c1	-6.5%	-2.9%	?	9.8%	-10.1%
CCOc1ccc(-n2c(=O)c3c(C)c(C(=O)N(C)C)sc3n(CC(=O)Nc3c(C)cc(C)cc3C)c2=O)cc1	-17.8%	nt	nt	-29.2%	nt
CC1CCC(=C(C#N)c2nc(-c3cc4ccccc4oc3=O)cs2)CC1 (stereo unspecified)	20.6µM*	15.0%	4.5	?	29.4%
COc1cccc(NC(=S)NCc2ccccc2)c1	?	10.6%	-3.0	-7.4%	4.6%
COCCCn1c2nc3ccccc3nc2c2c(=O)n(-c3ccccc3OC)cnc21	-29.2%	-3.9%[9.24 µM]	0.0	?	-1.1%
O=C(O)c1cc(O)ccc1NC(=O)c1cccc2ccccc12	-18.6%	3.6%	23.8	-6.2%	16.8%
O=C1c2ccccc2S(=O)(=O)N1Cc1ccccc1[N+](=O)[O-]	-10.5%	-1.2%	-3.9	-14.8%	-5.0%
COc1ccccc1CNC(=O)C1CCCN(c2nnc(C)c3c(C)n(-c4ccccc4)nc23)C1 (stereo unspecified)	20.6µM*	nt	nt	20.6µM*	nt
Cc1ccc(S(=O)(=O)N(C)C)cc1NC(=O)COC(=O)c1ccc2ccccc2n1	7.3%	-0.7%	16.6	-1.1%	-1.5%
Cc1cc2oc(C(=O)N3CCN(Cc4ccccc4)CC3)c(C)c2cc1C	?	-6.0%	-15.4	25.9µM*	1.9%
COC(=O)c1ccc(C2Nc3ccc(/C(C)=N/NC(=O)C(OC)c4ccccc4)cc3C3C=CCC32)cc1 (stereo unspecified)	14.6µM*	-0.2%	-7.9	13µM*	6.4%
OC(c1ccc(Cl)cc1)c1ncc(-c2ccccc2F)[nH]1 (stereo unspecified)	?	-22.8%	9.3	-26.3%	-9.0%
SMILES	DT40 TDP1 no CPT	HT1080 IDH1KD tx	IL1B secr inh	TDP1 cell CPT	HT1080NT lethal
Cc1ccc(-n2nc3c(n2)/C(=N/O)CC/C3=N\O)cc1	16.4µM*	-23.8%	-23.3	?	-6.2%
COc1ccc(CN2C(=O)Cc3c2nc(N)c2c(N)nc(N4CCOCC4)c(C#N)c32)cc1	20.6µM*	7.9%	-23.2	14.6µM*	-3.5%
CC1CCN(S(=O)(=O)c2cn(CC(=O)Nc3ccc(F)c(Cl)c3)c(=O)c3ccccc23)CC1	23.1µM*	nt	nt	23.1µM*	nt
Cn1c(Oc2ccc(Cl)cc2)c(C=O)c2ccccc21	25.9µM*	?	-94.8*	?	?
c1ccc(CCn2c3ccccc3c3nnc(SCc4ccc5nonc5c4)nc32)cc1	16.4µM*	7.08µM*	-3.8	14.6µM*	?
C=CCOC(=O)C1=C(C)Nc2nnnn2C1c1cccs1 (stereo unspecified)	-27.8%	?	40.7	-12.0%	4.5%[9.24 µM]
CCn1nnc2cc(C(=O)Nc3cc(Cl)ccc3C)ccc21	?	10.3%	-19.0	-13.0%	6.2%
Cc1c(C(=O)N2CCN(c3ccccn3)CC2)oc2c1C(=O)CC(C)(C)C2	?	7.5%	9.7	?	1.6%
O=C(Nc1ccccc1C(=O)N1CCCCC1)c1cc(F)c(F)cc1Cl	-4.7%	-25.7%	-2.7	-2.2%	2.0%
COCCNS(=O)(=O)c1ccc(Cl)c(C(=O)NC2CCN(Cc3ccccc3)CC2)c1	-27.5%	1.4%	4.7	-9.2%	8.3%
C/C(=N/Nc1ccnc2cc(Cl)ccc12)c1ccc(O)cc1	?	-4.0%	-54.2*	?	-7.6%
O=C(NCCC(F)(F)F)c1cccc2c(-c3ccc(F)c(F)c3)coc12	?	5.3%	-16.0	?	-2.3%
CC1NS(=O)(=O)c2cc([N+](=O)[O-])ccc21 (stereo unspecified)	-21.8%	9.1%	16.5	-5.5%	19.0%
COc1ccccc1N1CCN(CC(=O)Nc2nc(C)c(C(=O)N(C)C)s2)CC1	-16.0%	-0.4%	17.5	10.0%	-0.7%
COc1ccc(-n2nc3c(N4CCC(C(=O)NC5CCCCC5)CC4)nnc(C)c3c2C)cc1	14.6µM*!	-2.0%	24.9	13µM*!	-0.8%
Cc1ccc(C)c(-c2nnc(NC(=O)c3ccc4c(c3)OCCO4)o2)c1	8.2µM*	nt	nt	18.4µM*	nt
Cc1nc2ccccc2n1CC(=O)c1ccc(O)c(O)c1	-13.6%	5.1%	35.4	-14.4%	-1.8%
Cc1ccc(N=Nc2ccc(O)c3ncccc23)cc1C	2.31µM*	?	103.3	2.31µM*	?
CN(Cc1ccccc1)Cc1nc2c(c(=O)n(C)c(=O)n2C)n1Cc1ccc(Cl)cc1	?	-4.1%	8.0	?	0.7%
O=C(O)CC/C(=N/NC(=O)c1cn(-c2ccccc2)nc1-c1ccccc1)C(=O)O	?	-1.1%	-6.5	?	-6.0%
C/C(=N\NC(=O)C(C)Sc1ccccc1)C(C)(C)C (stereo unspecified)	-0.6%	1.7%	8.2	-6.1%	-3.2%
Cc1cccc(N2CCN(C(=O)Nc3cn(CC(C)C)c(=O)c4ccccc34)CC2)c1C	7.31µM*	nt	nt	8.2µM*	nt
